# In the library only some 2.3% were active in any assay of this set; here they are far more common.
# UbGFP stabilizer = inhibits proteasome, raising ubiquitin-GFP reporter fluorescence. 67,000 tested, under 10 active. Ubiquitin-GFP reporter cells, proteasome inhibition, GFP fluorescence; response scale: untreated = 0%, 10 µM MG-132 = 100%. Potency, µM (series often up to 45.9 µM), for inactives: at the highest dose activation (GFP accumulation), hits mostly activators; active = well fitted activation curve with a large enough effect, not every such curve was filed as active; inconclusive = small, poorly fitted or top-dose-only effect, or another doubt; inactive = no such curve, though single readings can be large or run the other way; note: potency is the fitted concentration of half-maximal effect
#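 Proteasome block read as GFP accumulation: ubiquitin(G76V)-GFP U2OS cells exposed to compound (2.9 nM–46 uM) for 4 hr at 37 C. Normalization used untreated cells as 0% and 10 uM MG-132 as 100%; concentration-response curves fitted.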
# ALOX15B inhib = blocks human 15-lipoxygenase 2 activity; purified 15hLO-2, xylenol orange hydroperoxide absorbance; Potency, µM (series often up to 57.1 µM), for the others: at the top dose activity change, negative = inhibition, hits mostly inhibitors; hit rate 0.56% among 110,000; AID 881; note: potency is the fitted concentration of half-maximal effect; % is set by controls: 0 for no effect and ±100 for the full control effect; nearly all actives have a fitted effect of over 60% in size
#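 Enzyme 50 nM, AA 45 uM, 25 mM Hepes pH 7.5 + 0.01% Triton X-100; cpd preinc 15 min RT, rxn 90 min RT; stop/detect with 200 uM XO + 300 uM Fe(II) in 50 mM H2SO4, 30 min; A573/A405.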
# GFP derepression = epigenetic modulators derepressing GFP locus in mouse cells. mouse C127i GFP locus derepression, cytometry, 30 h. hit rate 0.09% among 68,000. AID 597. Potency, µM (doses to about 46.1 µM), for inactives: at the top dose GFP derepression (activation); note: % of control where 0% means no effect
#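 Locus derepression in mouse mammary C127i cells whose integrated CMV-GFP reporter is normally silent; GFP expression after 30 h compound treatment was quantified by counting fluorescent cells.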
# Tau fil binding = binds recombinant human tau filaments. recombinant tau filaments, thioflavin S fluorescence, 15 h; filaments grown with octadecylsulfate alongside compound. AID 596. P10636. hit rate 2% among 71,000. Potency, µM (series often up to 57.1 µM), for the others: at the highest dose activity change, negative = inhibition;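 note: potency is the fitted concentration of half-maximal effect; % is set by controls: 0 for no effect and ±100 for the full control effect; actives lower thioflavin S fluorescence by blocking filaments or displacing dye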
# Target sequence (P10636 whole entry, looked up): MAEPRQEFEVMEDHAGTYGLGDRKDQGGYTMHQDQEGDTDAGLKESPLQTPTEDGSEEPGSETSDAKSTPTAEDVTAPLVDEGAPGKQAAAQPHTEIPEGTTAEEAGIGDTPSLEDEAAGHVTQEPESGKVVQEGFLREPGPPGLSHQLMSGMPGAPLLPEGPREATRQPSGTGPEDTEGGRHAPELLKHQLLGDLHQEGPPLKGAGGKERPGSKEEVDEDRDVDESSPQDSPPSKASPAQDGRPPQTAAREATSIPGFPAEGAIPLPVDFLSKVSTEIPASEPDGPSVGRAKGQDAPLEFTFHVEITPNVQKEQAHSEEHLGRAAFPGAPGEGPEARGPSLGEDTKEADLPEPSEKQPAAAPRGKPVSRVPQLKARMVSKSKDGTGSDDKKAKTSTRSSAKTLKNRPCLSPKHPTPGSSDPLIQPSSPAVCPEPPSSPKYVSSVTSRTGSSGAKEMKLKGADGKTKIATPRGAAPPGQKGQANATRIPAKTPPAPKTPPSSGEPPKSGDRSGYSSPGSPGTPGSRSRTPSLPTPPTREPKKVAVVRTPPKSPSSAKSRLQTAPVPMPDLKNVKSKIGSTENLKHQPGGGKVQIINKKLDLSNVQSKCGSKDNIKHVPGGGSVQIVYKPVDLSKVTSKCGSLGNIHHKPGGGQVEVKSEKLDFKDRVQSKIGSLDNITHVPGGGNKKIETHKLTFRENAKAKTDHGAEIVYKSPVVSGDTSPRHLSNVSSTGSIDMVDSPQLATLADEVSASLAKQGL
#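 Tau 2 uM in ThS buffer dispensed; compound added; 60 uM ODS added (finals 1 uM tau, 30 uM ODS); 15 h 37 C; fluor ex450/em510.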
# HBB splice mod = hemoglobin beta splicing modulation. HBB splicing reporter cell assay, activation; EGFP reporter with mutant IVS2-654 intron; response scale: normalised to 500 nM splice-correcting PNA. hit rate 0.06% among 65,000. Potency, µM (doses to about 46.1 µM), without a hit: at the top dose activation, usual class: activators; note: potency is the fitted concentration of half-maximal effect; 0% is about no effect
#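 HeLa cells stably expressing EGFP interrupted by mutant beta-globin intron 2 (IVS2-654), 500/well in 2% FCS. Treated with compound for 2 days at 37C. Splicing correction scored as total well GFP intensity (488 nm excitation, 500-520 nm emission); 500 nM antisense PNA served as control.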
# ALOX15 inhib = inhibitors of human 15-lipoxygenase (ALOX15). P16050. purified 15hLO-1, xylenol orange hydroperoxide absorbance. hit rate 1.4% among 74,000. Potency, µM (titrated, usually from 57.1 µM), inactives show top-dose activity change, negative = inhibition, actives largely listed as inhibitors; note: potency is the fitted concentration of half-maximal effect; % is set by controls: 0 for no effect and ±100 for the full control effect; nearly all actives have a fitted effect of over 55% in size
#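 Purified human 15hLO-1 (40 nM) in 25 mM Hepes pH 7.5, 0.01% Triton X-100, preincubated 15 min RT with compound, then 50 uM arachidonic acid for 6 min. Hydroperoxide read by ferrous/xylenol orange, 30 min; 573/405 nm absorbance ratio gave progress.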
# * marks the source's active call; other numbers are inactive results; ? = inconclusive; . = no result shown; ! = a repeat was not active; [ ] = dose if it differs, or a comment. Unless noted, calls come from the whole dose curve; as a rule, active = well fitted curve in the direction sought with a large enough effect; inconclusive = small, poorly fitted or top-dose-only effect, or another doubt; inactive = no such curve, though single readings can be large; an effect the other way counts as inactive or inconclusive.
SMILES,UbGFP stabilizer,ALOX15B inhib,GFP derepression,Tau fil binding,HBB splice mod,ALOX15 inhib
CCCCC#Cc1nc(N)c2ncn([C@@H]3O[C@@H](C(=O)NCC)[C@H](O)[C@@H]3O)c2n1,-3%,13%,-2%,-3%,-1%,-4%
Cn1cc(C2=C(c3cn(CCCSC(=N)N)c4ccccc34)C(=O)NC2=O)c2ccccc21,.,-10%,.,.,0%,20µM*
O=S(=O)(Nc1ccc2c(c1)OCO2)c1ccc(Br)s1,5%,-16%,3%,20µM*,0%,25µM*
Nc1c(C(=O)Nc2nc3ccccc3s2)sc2nc(-c3cccs3)ccc12,.,13µM*,.,.,.,.
CCc1ccc(C2C(C#N)=C(N)SC(N)=C2C#N)cc1,19%[9.17 µM],?,-2%,12%[11.4 µM],0%[0.0738 µM],0.63µM*
CCCCCCCCC/C=C/CC1CC(=O)OC1=O (centres undefined),.,-22%,.,11%,-1%,-1%
CC(=O)c1cccc(NC(=O)C2CCN(S(=O)(=O)c3c(C)n[nH]c3C)CC2)c1,-1%,-4%,11%,25µM*,-2%,-10%
O=C(CNCC1CCCO1)Nc1ccccc1N1CCCCCC1 (centres undefined),.,20%,.,.,.,.
CCCCNC(=O)c1ccc2nc(-c3ccco3)c(-c3ccco3)nc2c1,-7%,.,.,?,-1%,5µM*
COc1ccccc1CNc1nc(-c2cccnc2)nc2ccccc12,-2%,21%,-2%[9.22 µM],10%,0%,25µM*
CCOCC(=O)Nc1nc2ccc(OC)cc2s1,4%,9%[2.29 µM],9%,-2%,3%,-2%
COc1ccc(N2CCN(C(=O)c3ccc(NS(=O)(=O)c4ccccc4)cc3)CC2)cc1,-3%,.,-2%,-1%,-2%,5µM*
CN(C)CCn1c(CO)nc2c1c(=O)n(C)c(=O)n2C,-1%[9.17 µM],-3%[11.4 µM],5%[9.22 µM],4%[11.4 µM],6%[9.22 µM],3%[11.4 µM]
CCCCCCCCCCCCCCCCCC(=O)O[C@H](CC(=O)O)C[N+](C)(C)C,-2%,6%,-1%,22%,3%,13%
C[C@@H]1/C=C\CC(=O)OC[C@H](C)C(=O)N[C@@H](Cc2ccccc2)C(=O)OC1,.,.,.,.,1%[9.22 µM],3%[11.4 µM]
O=C(NCc1ccco1)c1nc2nc(-c3cccs3)cc(C(F)(F)F)n2n1,-1%,0%,0%,25µM*,0%[57.5 µM],-14%
CSC1=C(C#N)C2(CCCC2)C(C#N)=C(N)N1,0%,-5%,-1%,7%,8%,?
CN=C(NC#N)Nc1ccc(C2=NNC(=O)C[C@@H]2C)cc1,0%,14%,0%,40µM*!,1%,?
COc1ccc(N)cc1C#N,.,10%,.,.,.,.
COc1ccc2nc(/N=C\N(C)C)sc2c1,-14%,?,0%,-13%,-4%,-19%
COc1cc(C(=O)O[C@@H]2CC(C)=CC[C@@]3(C)CC[C@](O)(C(C)C)[C@H]23)ccc1O,0%,.,-4%[9.22 µM],40µM*,.,.
O=S(=O)(Nc1ccc(N2CCOCC2)cc1)c1cccs1,0%,-6%,-2%,16µM*,0%,-1%
O=C1c2ccccc2C(=O)N1C[C@]1(C(=O)O)NCCS1(=O)=O,-6%[9.17 µM],-7%[11.4 µM],-3%[9.22 µM],-3%[11.4 µM],4%[9.22 µM],12%[11.4 µM]
CC[C@]1(O)C[C@H]2CN(CCc3c([nH]c4ccccc34)[C@](C(=O)OC)(c3cc4c(cc3OC)N(C=O)[C@H]3[C@@](O)(C(=O)OC)[C@H](OC(C)=O)[C@@]5(CC)C=CCN6CC[C@]43[C@H]65)C2)C1,-3%,51%,2%,-9%,0%,?
Cc1nc(NCc2ccccc2)c2nc(-c3ccccc3)n(CCCN3CCOCC3)c2n1,0%,7%,.,32%,-1%,?
SMILES,UbGFP stabilizer,ALOX15B inhib,GFP derepression,Tau fil binding,HBB splice mod,ALOX15 inhib
CN=C1N[C@H](c2ccccc2)N(c2ccccc2)S1,-5%,25µM*,0%,?,.,0.79µM*
O=C(C1CCCN(S(=O)(=O)c2cccc3nsnc23)C1)N1CC=C(c2ccccc2)CC1 (centres undefined),2%,3%,1%,0%,-1%,-2%
Oc1ccc2ccccc2c1Cc1c(O)ccc2ccccc12,5%[9.17 µM],-27%[11.4 µM],0%[9.22 µM],-3%[11.4 µM],6%[9.22 µM],-17%[11.4 µM]
O=C(CSc1nc2cc(Cl)ccc2s1)c1ccco1,-9%,-16%,0%,-17%,3%,-4%
Cc1[nH]n(-c2cccc3ccccc23)c(=O)c1C=Nc1ccc2[nH]c(=O)[nH]c2c1,.,6%,.,.,.,.
Cc1ccc(-c2csc(NC(=O)c3ccno3)n2)cc1,2%,-12%,3%,32µM*,0%[57.5 µM],-18%
O=C1c2c(O)ccc(O)c2C(=O)c2c(NCCNCCO)ccc(NCCNCCO)c21,7%[20.5 µM],44%,?,4µM*,3%[20.6 µM],9%
COCCn1c(C)nc2oc3ccc(Br)cc3c(=O)c2c1=O,-10%,-7%,3%,16µM*,0%,8%
Cc1occc1-c1nnc(SCC(=O)c2cc3ccccc3oc2=O)o1,3%,-8%,2%,10µM*,-3%[57.5 µM],13µM*
CCCCCCCCCCCCCCCC(=O)NCCc1ccc(O)c(O)c1,.,-9%,.,.,-1%,-5%
COC(=O)CCCC(=O)O,-5%[9.17 µM],11%[11.4 µM],-6%[9.22 µM],-7%[11.4 µM],0%[9.22 µM],28%[11.4 µM]
OCCN1CCN(c2ncnc3nc[nH]c23)CC1,10%,-5%,.,25µM*,-1%,?
NC(=O)C1=CN([C@@H]2O[C@@H](COP(=O)(O)OP(=O)(O)OC[C@@H]3O[C@H](n4cnc5c(N)ncnc54)[C@@H](OP(=O)(O)O)[C@@H]3O)[C@H](O)[C@@H]2O)C=CC1,3%,15%,0%,-3%,2%,-17%
Cc1ccc2c(c1)c1c3n2CCN=C3CCC1,3%,6%,2%,13µM*,-1%,-8%
CCN(CC)C(=O)N1c2ccccc2C=Cc2ccccc21,.,-4%,.,.,.,.
Cn1c(=O)c2c(nc(CN3CCN(Cc4ccccc4)CC3)n2Cc2ccccc2)n(C)c1=O,-3%,6%,.,?,-1%,20µM*
CC(C)CO/N=C1/[C@H]2O[C@@H]2[C@@H](O)[C@H]2[C@H]1CCn1c(=O)n(C)c(=O)n12,.,.,.,.,2%[9.22 µM],10%[11.4 µM]
COc1ccccc1CNc1ncnc2ccc(-c3ccccc3OC)cc12,-4%,52%,-1%[9.22 µM],397%,2%,-13%
Cc1cc(C)n(-c2nc3ccccc3nc2Nc2ccc3c(c2)OCO3)n1,8%,.,-8%,7%,0%,-7%
O=C(Nc1ccc2c(c1)OCO2)c1cnn2c(C(F)(F)F)cc(-c3ccco3)nc12,-7%,5%,2%,0.5µM*,4%,3%
C[N+]1(C)CCO[C@](O)(c2ccccc2)C1,2%[9.17 µM],-6%[11.4 µM],-2%[9.22 µM],6%[11.4 µM],0%[9.22 µM],7%[11.4 µM]
Nc1nc(-c2ccco2)c(-c2ccco2)s1,1%,-22%,0%,?,-7%,20µM*
CCOC(=O)c1c(C)nc2c3ccccc3ccn12,-3%,-1%,-3%,54%,-1%,16µM*

# Screening data: PubChem BioAssay, National Center for Advancing Translational Sciences (NCATS)
